This is a sample that favours compounds with a hit; in the whole collection about 1.2% have one here.
cardiac RTF act = increases calcium sensitivity of human cardiac regulated thin filaments. P19429+P45379. IANBD-labeled TnC RTF fluorescence at EC20 calcium; 0% EC20 calcium, 100% full calcium. activation, % at 7.2 µM. 340,000 compounds, 0.24% hits;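 active = activation above the mean over all tested compounds plus 3 SD, cut at about 30% in these data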;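 also: rise in fluorescence read as greater calcium sensitivity of cardiac thin filaments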
BCLXL inh = Bcl-xL (human) inhibition; Q07817; GST-Bcl-xL / FITC-Bim BH3 peptide fluorescence polarization; inhibition, % at 10.9 µM; 320,000 compounds, 0.7% hits; AID 2129;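 active = inhibition above the mean of all tested compounds plus 3 SD, cutoff set per campaign, cut at about 30% in these data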;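 also: inhibitors lower millipolarization by displacing the labeled peptide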
RTF Ca sens inh = cardiac RTF calcium desensitization. P19429+P45379. IANBD-labeled cardiac RTF, Ca2+ fluorescence. inhibition, % at 7.15 µM. 340,000 compounds, 0.12% hits;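 active = inhibition above the mean inhibition of all tested compounds plus 3 SD, cut at about 17% in these data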;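 also: assay run at fixed EC70 calcium of 1.6 mM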
GLD-1 RNA inh = GLD-1-TGE RNA interaction inhibition (C. elegans); Q17339; 320,000 compounds, 0.44% hits; AID 2280; purified GLD-1 + fluorescein TGE RNA, fluorescence polarization; inhibition, % at 5.96 µM;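 active = percent inhibition above a per-plate cutoff, the plate mean of test compounds plus 3 SD, cut at about 30% in these data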
Target sequence (Q17339 whole entry, looked up): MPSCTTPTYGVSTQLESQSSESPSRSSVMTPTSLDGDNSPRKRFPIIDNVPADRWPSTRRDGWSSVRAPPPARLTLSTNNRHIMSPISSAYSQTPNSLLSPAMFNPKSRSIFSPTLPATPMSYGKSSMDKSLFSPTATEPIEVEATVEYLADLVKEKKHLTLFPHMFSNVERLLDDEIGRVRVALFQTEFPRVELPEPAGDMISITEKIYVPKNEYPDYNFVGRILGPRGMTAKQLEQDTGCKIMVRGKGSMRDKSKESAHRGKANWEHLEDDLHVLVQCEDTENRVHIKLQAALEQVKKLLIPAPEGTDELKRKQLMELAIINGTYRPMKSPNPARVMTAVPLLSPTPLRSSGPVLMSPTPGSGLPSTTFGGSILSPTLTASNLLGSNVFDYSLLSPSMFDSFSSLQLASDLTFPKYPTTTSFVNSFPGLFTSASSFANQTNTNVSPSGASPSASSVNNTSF
E coli Lon inh = E. coli protease La inhibition | P0A9M0 | purified E. coli Lon protease, fluorescence polarization | inhibition, % at 7.94 µM | 360,000 compounds, 0.42% hits | AID 602123; in the data active = inhibition above about 13%, passing the limit was not always enough
Hits are given with their value.

Screening CC(NC(=O)c1cccnc1)C(c1ccccc1)N1CCN(C)CC1 (stereo not given) returned cardiac RTF act inactive, BCLXL inh inactive, RTF Ca sens inh inactive, GLD-1 RNA inh inactive and E coli Lon inh inactive.
`CCOc1c2ccccc2nn1CCOC` gave cardiac RTF act inactive, BCLXL inh inactive, RTF Ca sens inh inactive, GLD-1 RNA inh inactive and E coli Lon inh inactive.
For Cn1c(=O)c(/C=C/c2ccc(F)cc2)nc2ccccc21 the results were cardiac RTF act inactive, RTF Ca sens inh inactive and E coli Lon inh inactive.
Screening Cc1ccc(C(=O)N/N=C\c2ccc(Br)o2)o1 returned cardiac RTF act inactive, BCLXL inh inactive, RTF Ca sens inh inactive, GLD-1 RNA inh inactive and E coli Lon inh inactive.
For COc1ccc(C(=O)Nc2oc(-c3ccccc3)c(-c3ccccc3)c2C#N)cc1OC the results were cardiac RTF act inactive, BCLXL inh inactive, RTF Ca sens inh inactive, GLD-1 RNA inh inactive and E coli Lon inh inactive.
Screening O=c1[nH]c2ccccc2c(O)c1-c1ccccc1[N+](=O)[O-] returned cardiac RTF act inactive, BCLXL inh inactive, RTF Ca sens inh inactive, GLD-1 RNA inh inactive and E coli Lon inh inactive.
For C=CCOc1cc(C)nc(-c2ccccc2O)n1 the results were cardiac RTF act inactive, BCLXL inh inactive, RTF Ca sens inh inactive, GLD-1 RNA inh inactive and E coli Lon inh inactive.
For CCN1CCN(CCC(=O)Nc2cccc(C)c2)CC1 the results were cardiac RTF act inactive, BCLXL inh 31.9, RTF Ca sens inh inactive, GLD-1 RNA inh inactive and E coli Lon inh inactive.
Screening CCOC(=O)C1=C(CC)OC(N)=C(C#N)C1c1ccc(OC)cc1OC (stereo not given) returned cardiac RTF act inactive, BCLXL inh inactive, RTF Ca sens inh inactive, GLD-1 RNA inh inactive and E coli Lon inh inactive.
`COC(=O)[C@H](C)NC(=O)c1cc2c(cn1)[nH]c1ccccc12` gave cardiac RTF act 32, BCLXL inh inactive, RTF Ca sens inh inactive, GLD-1 RNA inh inactive and E coli Lon inh inactive.
CN1c2ccccc2C(C)(C)[C@]12C=Cc1cc(O)ccc1O2 was read as cardiac RTF act inactive, BCLXL inh inactive, RTF Ca sens inh inactive, GLD-1 RNA inh inactive and E coli Lon inh inactive.
For Cc1nc2nc(-c3cccs3)cn2nc1C the results were cardiac RTF act inactive, BCLXL inh 105.6, RTF Ca sens inh inactive, GLD-1 RNA inh 72.4 and E coli Lon inh inactive.
For CN1C2C=C3C(C#N)=C(N)C(C#N)(C#N)[C@@H](c4cccc(F)c4)[C@@H]3C1CC2 (stereo not given in full) the results were cardiac RTF act inactive, BCLXL inh 31, RTF Ca sens inh inactive, GLD-1 RNA inh inactive and E coli Lon inh inactive.
For CN(/N=C/c1ccccc1Cl)c1ncc(Cl)cc1C(F)(F)F the results were cardiac RTF act inactive, BCLXL inh inactive, RTF Ca sens inh inactive, GLD-1 RNA inh inactive and E coli Lon inh inactive.
Screening CCOc1ccc(C2C=C(c3ccc(F)cc3)Nc3ncnn32)cc1 (stereo not given) returned cardiac RTF act inactive, BCLXL inh 38.2, RTF Ca sens inh inactive, GLD-1 RNA inh 44.1 and E coli Lon inh inactive.
Screening CC1CC(C)CN(S(=O)(=O)c2ccc(NC(=O)CCN3C(=O)C4CC=CCC4C3=O)cc2)C1 (stereo not given) returned cardiac RTF act inactive, BCLXL inh inactive, RTF Ca sens inh inactive, GLD-1 RNA inh inactive and E coli Lon inh inactive.
`Cc1ccc(N=C2NC(=O)/C(=C/c3cn(C)c4ccccc34)S2)cc1C` gave cardiac RTF act 69, BCLXL inh inactive, RTF Ca sens inh inactive, GLD-1 RNA inh inactive and E coli Lon inh inactive.
CCC1(C(=O)OC)NC(c2ccccc2OC)C2C(=O)N(C)C(=O)C21 (stereo not given) was read as cardiac RTF act inactive, BCLXL inh 58, RTF Ca sens inh inactive, GLD-1 RNA inh inactive and E coli Lon inh inactive.
`CC(=O)N1CCN(c2ccccc2NC(=O)c2cc3ccccc3o2)CC1` gave cardiac RTF act inactive, BCLXL inh inactive, RTF Ca sens inh inactive, GLD-1 RNA inh inactive and E coli Lon inh inactive.
Cc1ccc(CNc2ccc3c(c2)OCO3)cc1 was read as cardiac RTF act 38.9, BCLXL inh 139.5, RTF Ca sens inh inactive, GLD-1 RNA inh inactive and E coli Lon inh 23.5.
`COc1ccc(C(=O)N2CCN(S(=O)(=O)c3ccc4c(c3)OCCO4)CC2)cc1` gave E coli Lon inh inactive.
`OCCCNC(=S)Nc1ccc2nc(-c3ccccn3)c(-c3ccccn3)nc2c1` gave cardiac RTF act inactive, BCLXL inh 46, RTF Ca sens inh inactive, GLD-1 RNA inh inactive and E coli Lon inh inactive.
CCc1ccc(OCc2nc(-c3ccccn3)no2)c(Br)c1 was read as cardiac RTF act inactive, BCLXL inh inactive, RTF Ca sens inh inactive, GLD-1 RNA inh inactive and E coli Lon inh inactive.
N#C/C(=C/c1ccc(-c2ccc(S(N)(=O)=O)cc2)o1)c1nc2ccccc2s1 was read as cardiac RTF act 347, BCLXL inh 45, RTF Ca sens inh inactive, GLD-1 RNA inh inactive and E coli Lon inh inactive.
Screening O=C(N=c1ccn(-c2nc3ccccc3nc2NS(=O)(=O)c2ccc(Cl)cc2)cc1)c1cccs1 returned cardiac RTF act inactive, BCLXL inh 48, RTF Ca sens inh inactive, GLD-1 RNA inh inactive and E coli Lon inh inactive.
COc1ccc2ccc3c(c2c1)N=CC1(O3)N(C)c2ccccc2C1(C)C (stereo not given) was read as cardiac RTF act inactive, BCLXL inh 36, RTF Ca sens inh inactive, GLD-1 RNA inh inactive and E coli Lon inh inactive.
Screening CCN(CC)S(=O)(=O)c1ccc(N2CCCC2)c(NS(=O)(=O)c2ccccc2)c1 returned cardiac RTF act inactive, BCLXL inh inactive, RTF Ca sens inh inactive, GLD-1 RNA inh inactive and E coli Lon inh inactive.
`COC(=O)CNc1ccc2c(c1)OCO2` gave cardiac RTF act inactive, BCLXL inh 31.1, RTF Ca sens inh inactive, GLD-1 RNA inh inactive and E coli Lon inh inactive.
For COc1cccc(/C=C2\SC(=O)N(CC(=O)NCCCn3ccnc3)C2=O)c1 the results were cardiac RTF act inactive, BCLXL inh inactive, RTF Ca sens inh inactive, GLD-1 RNA inh inactive and E coli Lon inh inactive.
COc1ccc2c(c1OC)C(=O)N1C(C(=O)O)Cc3c([nH]c4ccccc34)C21 (stereo not given) was read as cardiac RTF act inactive, BCLXL inh 48.2, RTF Ca sens inh inactive, GLD-1 RNA inh inactive and E coli Lon inh inactive.
Nc1cc(C(=O)O)c(N)c2c1C(=O)c1ccccc1C2=O was read as cardiac RTF act inactive, BCLXL inh 155, RTF Ca sens inh inactive, GLD-1 RNA inh 112 and E coli Lon inh 51.
Screening N=C1/C(=C\c2coc3ccccc3c2=O)C(=O)N=C2SC=CN12 returned cardiac RTF act 80.7, BCLXL inh 54.6, RTF Ca sens inh inactive, GLD-1 RNA inh 51.0 and E coli Lon inh inactive.
`CCCC1OC23CCCCC2C(C#N)(C(=N)O3)C1(C#N)C#N` (stereo not given) gave cardiac RTF act inactive, BCLXL inh 55, RTF Ca sens inh inactive, GLD-1 RNA inh 55 and E coli Lon inh inactive.

Screening results as filed in PubChem BioAssay.
